Four compounds from PubChem BioAssay can be followed below.

SMILES strings stand for the structures. Where “and” joins values, the source holds several entries; their conditions need not be identical. Identical values can stand only once. Calls of active or inactive are those of the source.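 How the source made its calls, unless noted: active means thallium flux through the channel raised or lowered by more than 3 SD from vehicle-only wells, actives on both sides; inactive means the rest.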

Broadly, the inhibition is the drop in the measured response relative to a control, in per cent.

A short description of assay [1]: Wnt pathway potentiators raising nuclear beta-catenin – imaging, WNT3A-conditioned medium, mouse C2C12, NPC library, primary screen (AID 1117326; in the data active means nuclear beta-catenin stimulation mostly above about 4.2%, no sharp cut-off; inactive means mostly below about 10%). The note with it: stronger effect = higher value.
Assay [2] is described as follows: stimulators of insulin release from INS-1E, primary screen, cell-based, 5 mM glucose, NPC library (AID 1117329;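 active means compound raises insulin release from rat beta cells at 5 mM glucose, no numeric limit stated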). The conditions noted are these: rat INS-1E insulin secretion, at 10 µM, stronger effect = higher value.
A short description of assay [3]: growth inhibition of GSK3B-pretreated HCT116 cells – cell-based, CellTiter-Glo, 0.2 to 20 µM (AID 1117336;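 active means compounds lowering colon cancer cell viability after pretreatment blocking the GSK3B kinase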). The note with it: HCT116 viability after GSK3B inhibitor, at 20 µM, stronger effect = higher value. On the technique in general: In ATP-based viability assays light output follows the ATP content of the culture.
Assay [4] in a line: inhibition of endothelial tube formation, primary screen, imaging, VEGF stimulated, CD31 staining, tube area, NPC library (AID 1117340;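 active means compound that reduces growth-factor-driven endothelial tube area in a mixed cell culture, no cutoff stated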). The note with it: VEGF-stimulated ADSC/ECFC co-culture, at 10 µM, stronger effect = higher value.
The nature of assay [5]: GLP1 release stimulators, primary, NCI-H716, NPC library (AID 1117341;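 active means compound raises GLP1 secretion from the human gut endocrine cells, with no numeric limit stated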). The conditions noted are these: NCI-H716 cells, at 10 µM, stronger effect = higher value.
A short description of assay [6]: HCT116 colon cancer cell growth inhibition, primary screen, CellTiter-Glo luminescence, NPC library (AID 1117342;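 active means compounds that lower survival of HCT116 colon cancer cells in the luminescence readout, no numeric limit stated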). The note with it: at 20 µM (top of the series).
A short description of assay [7]: reduced SW480 viability measured with CellTiter-Glo, NPC library, primary (AID 1117343;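 active means compounds that lower viability of the colon cancer cells in the luminescence readout, with no numeric limit stated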). The note with it: CellTiter-Glo luminescence; at 20 µM (top of the series).
The nature of assay [8]: NPC library primary testing for decreased DLD-1 cell viability via CellTiter-Glo (AID 1117346;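 active means compounds that lower survival of DLD-1 colon cancer cells in the luminescence readout, no cutoff given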). The conditions noted are these: DLD-1 viability, CellTiter-Glo luminescence; at 20 µM (top of the series).
Assay [9] deals with 6-phosphogluconate dehydrogenase, decarboxylating (Homo sapiens) (UniProt P52209). Nature of the assay: inhibition of human phosphogluconate dehydrogenase – biochemical, recombinant enzyme, NADPH absorbance, primary screen (AID 1159550;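 active means at least 20% inhibition of 6-phosphogluconate dehydrogenase activity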). The note with it: recombinant 6PGD, NADPH absorbance 341 nm; at 10 µM; stronger effect = higher value.
6-phosphogluconate dehydrogenase, decarboxylating (Homo sapiens), sequence (P52209 whole entry, looked up): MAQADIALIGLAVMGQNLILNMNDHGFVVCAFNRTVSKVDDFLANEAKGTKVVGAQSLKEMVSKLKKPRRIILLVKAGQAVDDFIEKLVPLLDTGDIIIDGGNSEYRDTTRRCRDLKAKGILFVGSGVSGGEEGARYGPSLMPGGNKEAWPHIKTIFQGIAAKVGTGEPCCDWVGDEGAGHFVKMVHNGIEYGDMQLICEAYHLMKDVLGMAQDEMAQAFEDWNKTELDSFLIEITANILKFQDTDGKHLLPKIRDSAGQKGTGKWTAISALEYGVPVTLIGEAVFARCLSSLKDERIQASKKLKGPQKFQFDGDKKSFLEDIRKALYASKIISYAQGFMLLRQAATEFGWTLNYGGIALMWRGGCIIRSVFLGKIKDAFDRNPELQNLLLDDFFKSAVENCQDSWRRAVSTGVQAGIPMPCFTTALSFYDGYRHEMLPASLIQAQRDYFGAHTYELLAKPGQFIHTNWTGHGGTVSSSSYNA
The nature of assay [10]: modulation of C. elegans fzo-1 (AID 1259413; call rule not given here;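 further: fzo-1 mutant C. elegans worms in liquid wells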). The note with it: C. elegans fzo-1 modulator screen, mean read-out; stronger effect = higher value.
The nature of assay [11]: EMT-state selective cytotoxicity in co-culture – imaging, PC-3E GFP, TEM4-18 mCherry, primary screen (AID 1345086;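 active means compounds killing one labelled cell type while sparing the other, by normalised counts and ratio limits, not self-fluorescent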;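 on all read-outs here: cells exposed to compound for 72 h before imaging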;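 on red/green cell ratio (normalised): normalised mesenchymal count divided by normalised epithelial count so high means epithelial killing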). The note with it: PC-3E GFP / TEM4-18 mCherry co-culture, imaging cell counts, at 1 µM; for red/green cell ratio (normalised): actives lie on both sides, counts scaled to control wells, 1 = unselective.
A short description of assay [12]: MELAS cybrid and Rieske KO viability enhancers – cell-based, MELAS cybrids, Rieske KO mouse fibroblasts, CellTiter-Glo, primary screen (AID 1508586;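 active means mean z-score across replicates of 1.96 or higher in either the MELAS or the Rieske mutant cell line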;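 further: z relative to plate mean and SD of compound and empty wells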). The conditions noted are these: low glucose.
Assay [13] concerns the target NAD(+) hydrolase SARM1 (Homo sapiens) (UniProt Q6SZW1). Nature of the assay: blocking NAD cleavage by SARM1 SAM-TIR – cell lysate, NAD-Glo luminescence (AID 1508614;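 active means compound whose remaining NAD level is above about 45 nM, limit read from the data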). The conditions noted are these: SAM-TIR HEK293T lysate NADase, at 1 µM, stronger effect = higher value.
In assay [14] the target is Mitogen-activated protein kinase 7 (Homo sapiens) (UniProt Q13164). Description: Gal4-ERK5 driven luciferase induction – cell-based, HTS, primary screen (AID 1508626;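 active means luciferase signal above three times the same-plate solvent-only control wells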;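 further: luciferase driven by Gal4-ERK5 fusion binding five Gal4 sites before minimal TATA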). The note with it: HeLa Gal4-ERK5 transactivation, 18 h, at 5 µM, stronger effect = higher value.
Mitogen-activated protein kinase 7 (Homo sapiens), sequence (Q13164 whole entry, looked up, the tested form may be a part): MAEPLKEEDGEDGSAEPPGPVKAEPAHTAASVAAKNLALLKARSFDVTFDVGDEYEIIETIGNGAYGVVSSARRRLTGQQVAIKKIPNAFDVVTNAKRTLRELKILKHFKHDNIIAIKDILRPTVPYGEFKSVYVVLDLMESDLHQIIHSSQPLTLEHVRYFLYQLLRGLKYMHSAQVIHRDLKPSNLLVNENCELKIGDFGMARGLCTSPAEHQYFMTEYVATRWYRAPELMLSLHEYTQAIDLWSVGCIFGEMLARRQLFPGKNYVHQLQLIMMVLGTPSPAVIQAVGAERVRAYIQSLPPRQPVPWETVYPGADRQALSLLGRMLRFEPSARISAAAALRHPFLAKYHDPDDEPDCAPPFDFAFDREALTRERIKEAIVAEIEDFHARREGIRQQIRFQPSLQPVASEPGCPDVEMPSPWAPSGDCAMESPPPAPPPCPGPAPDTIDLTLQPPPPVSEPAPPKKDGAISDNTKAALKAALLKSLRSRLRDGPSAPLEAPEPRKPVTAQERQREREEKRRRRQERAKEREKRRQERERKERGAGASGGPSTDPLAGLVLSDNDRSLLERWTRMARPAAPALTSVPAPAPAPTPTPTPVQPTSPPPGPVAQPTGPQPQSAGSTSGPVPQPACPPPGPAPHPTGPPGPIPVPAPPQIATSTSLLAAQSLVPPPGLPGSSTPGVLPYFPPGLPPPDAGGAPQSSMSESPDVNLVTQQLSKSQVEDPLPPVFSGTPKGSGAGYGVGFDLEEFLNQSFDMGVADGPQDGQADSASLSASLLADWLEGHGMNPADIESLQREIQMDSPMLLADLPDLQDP
The next assay has as its system F380Y. Description: BK channel mutant inhibitors and activators – cell-based, U2OS BacMam, thallium flux, beta subunits, selectivity assay, profiling panel (AID 1259406).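 Further: initial slope of Thallos dye fluorescence rise after thallium is added; log ratio against the mean of 0.3% DMSO vehicle wells on the same plate.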 The conditions noted are these: U2OS BacMam BK variants, at 30 µM.
A further assay concerns F380Y/beta1. The description is as above. The conditions noted are these: U2OS BacMam BK variants, at 30 µM.
In another assay the test system is F380Y/beta2Delta. Described as above. The conditions noted are these: U2OS BacMam BK variants, at 30 µM.
Another assay relates to F380Y/beta4. The assay is described as above. The note with it: U2OS BacMam BK variants, at 30 µM.
Assay [15] has as its target Calcium-activated potassium channel subunit alpha-1 (Homo sapiens) + Leucine-rich repeat-containing protein 26 (Homo sapiens) (UniProt Q12791+Q2I0M4). The description is as above. The note with it: U2OS BacMam BK variants, F380Y/Slo1WT/gamma1, at 30 µM.
Setting [16] is: measured here: epithelial PC-3E GFP cell survival.
Where [17] appears, read: measured here: mesenchymal TEM4-18 mCherry cell survival.
[18] abbreviates: MELAS cybrid survival, CellTiter-Glo 48 h, stronger effect = higher value.
Where [19] appears, read: Rieske KO mouse fibroblast survival, CellTiter-Glo 72 h.

Calcium-activated potassium channel subunit alpha-1 (Homo sapiens) + Leucine-rich repeat-containing protein 26 (Homo sapiens), sequence (Q2I0M4 whole entry, looked up, one chain of several): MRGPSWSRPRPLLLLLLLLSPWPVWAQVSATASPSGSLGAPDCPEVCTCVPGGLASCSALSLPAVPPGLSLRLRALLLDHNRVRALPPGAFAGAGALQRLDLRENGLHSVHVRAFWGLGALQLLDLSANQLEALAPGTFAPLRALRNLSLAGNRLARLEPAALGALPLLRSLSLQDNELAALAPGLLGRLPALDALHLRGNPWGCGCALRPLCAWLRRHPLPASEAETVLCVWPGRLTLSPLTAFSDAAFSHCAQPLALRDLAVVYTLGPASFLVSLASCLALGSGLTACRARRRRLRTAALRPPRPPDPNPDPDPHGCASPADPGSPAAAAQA
NAD(+) hydrolase SARM1 (Homo sapiens), sequence (Q6SZW1 whole entry, looked up, the tested form may be a part): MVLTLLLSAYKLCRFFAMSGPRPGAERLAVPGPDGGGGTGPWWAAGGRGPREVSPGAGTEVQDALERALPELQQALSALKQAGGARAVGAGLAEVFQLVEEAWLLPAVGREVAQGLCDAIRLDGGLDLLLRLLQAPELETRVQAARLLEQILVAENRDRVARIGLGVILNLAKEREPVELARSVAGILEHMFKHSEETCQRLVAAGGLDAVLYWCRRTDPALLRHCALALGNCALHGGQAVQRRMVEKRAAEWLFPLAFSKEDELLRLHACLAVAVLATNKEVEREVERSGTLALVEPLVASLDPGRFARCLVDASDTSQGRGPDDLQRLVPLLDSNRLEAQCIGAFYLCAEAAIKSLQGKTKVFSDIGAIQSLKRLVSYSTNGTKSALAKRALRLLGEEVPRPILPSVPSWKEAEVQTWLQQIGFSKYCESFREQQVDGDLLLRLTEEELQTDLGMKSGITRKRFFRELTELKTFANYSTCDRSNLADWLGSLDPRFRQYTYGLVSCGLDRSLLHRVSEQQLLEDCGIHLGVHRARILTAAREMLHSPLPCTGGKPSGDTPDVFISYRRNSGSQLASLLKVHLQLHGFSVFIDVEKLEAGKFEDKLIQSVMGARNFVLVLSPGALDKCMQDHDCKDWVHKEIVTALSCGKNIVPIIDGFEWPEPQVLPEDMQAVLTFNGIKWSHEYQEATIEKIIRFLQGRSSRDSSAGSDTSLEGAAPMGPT

Consider `CC1COc2c(N3CCN(C)CC3)c(F)cc3c(=O)c(C(=O)O)cn1c23` (configuration not stated), for which the nuclear beta-catenin stimulation is -0.3% (inactive) in assay [1] (at 10 µM) and -0.9% in [1] (stimulation, at 2 µM). In assay [2], the insulin secretion stimulation is 3.4% (inactive). Moreover, the viability decrease in [3] was 14.4% (inactive). The tube area decrease in assay [4] is -15.9% (inactive). Further, in [5], the GLP1 secretion stimulation is 2.5% (inactive). Also, the inhibition of viability in assay [6] is 0.4% (inactive). Moreover, the values for the viability decrease (inhibition) in assay [7] and in [8] were -9.6% (inactive) and -8.7% (inactive), respectively. Besides, the inhibition in assay [9] was 0.495% (inactive). Further, the mean signal in assay [10] was 237 (inactive). For the same compound, the red/green cell ratio (normalised) in assay [11] is 0.96 (inactive) and 1.29 (inactive). Besides, the normalised cell number in [11] (setting [16]) was 1.1 and 0.91; in assay [11] (setting [17]) it was 1.06 and 1.18. Besides, the z-score in [12] (setting [18]) is -0.837 (inactive) and -0.951 (inactive) and -0.349 (inactive); in assay [12] (setting [19]) it was -0.0297 and -0.43 and -0.633. Moreover, the remaining NAD in assay [13] was 10 nM (inactive). Also, the luciferase signal in assay [14] is 60 AU (inactive). Also, the log fold change Tl+ flux is 0.0183 (inactive) with F380Y; -0.00501 (inactive) in the assay on F380Y/beta1; 0.0472 (inactive) in the assay with F380Y/beta2Delta; 0.0067 (inactive) in the assay on F380Y/beta4; 0.00974 (inactive) in assay [15].

For the compound `CN=C(NC#N)NCCSCc1nc[nH]c1C`, the nuclear beta-catenin stimulation in assay [1] (at 10 µM) is 0.2% (inactive); in assay [1] (stimulation, at 2 µM) it was -1.1%. Also, in assay [2], the insulin secretion stimulation was 1.3% (inactive). Further, in assay [3], the viability decrease was 10.8% (inactive). Besides, in [4], the tube area decrease is -5.8% (inactive). The GLP1 secretion stimulation in assay [5] was -0.3% (inactive). In addition, the inhibition of viability in assay [6] is 8.17% (inactive). For the same compound, the results for the viability decrease (inhibition) in assay [7] and in assay [8] were 36.9% (inactive) and 1.2% (inactive), respectively. For the same compound, the inhibition in assay [9] was -10.7% (inactive). Moreover, the mean signal in [10] was 239 (inactive). Besides, in assay [11], the red/green cell ratio (normalised) was 1.04 (inactive). The normalised cell number in [11] (setting [16]) turned out to be 1.01; in [11] (setting [17]) it was 1.05. Besides, the z-score is -0.132 (inactive) and 0.533 (inactive) and -0.0775 (inactive) in assay [12] (setting [18]); -0.116 and -0.0466 and 0.0997 in assay [12] (setting [19]). In addition, the remaining NAD in assay [13] is 10 nM (inactive). Moreover, the luciferase signal in assay [14] is 44 AU (inactive). The log fold change Tl+ flux with F380Y is 0.0123 (inactive); in the assay on F380Y/beta1 it was 0.0381 (inactive); in the assay on F380Y/beta2Delta it was -0.0232 (inactive); in the assay with F380Y/beta4, 0.031 (inactive); in assay [15] it was 0.0464 (inactive).

In the case of `CC1(C)O[C@@H]2[C@@H](CO[C@@]3(COS(N)(=O)=O)OC(C)(C)O[C@@H]23)O1`, the nuclear beta-catenin stimulation in assay [1] (at 10 µM) was -1.6% (inactive); in assay [1] (stimulation, at 2 µM), 0.6%. The insulin secretion stimulation in assay [2] is -0.2% (inactive). Further, the viability decrease in assay [3] is -4.2% (inactive). The tube area decrease in assay [4] is 14.7% (inactive). The GLP1 secretion stimulation in assay [5] is -0.1% (inactive). Moreover, the inhibition of viability in assay [6] was -8.2% (inactive). Also, the values for the viability decrease (inhibition) in assay [7] and in assay [8] were -0.9% (inactive) and -7.1% (inactive), respectively. For the same compound, in assay [9], the inhibition was 5.76% (inactive). In [10], the mean signal was 229 (inactive). Moreover, the red/green cell ratio (normalised) in assay [11] is 1.43 (inactive). Moreover, the normalised cell number in assay [11] (setting [16]) is 1.11; in assay [11] (setting [17]), 1.58. In addition, the z-score in assay [12] (setting [18]) is 0.776 (inactive); in assay [12] (setting [19]) it was 0.627. Also, in [13], the remaining NAD is 10 nM (inactive). Also, the luciferase signal in assay [14] is 24 AU (inactive). In addition, the log fold change Tl+ flux in the assay on F380Y is -0.00202 (inactive); in the assay with F380Y/beta1 it was 0.0196 (inactive); with F380Y/beta2Delta, 0.0184 (inactive); in the assay on F380Y/beta4, 0.0387 (inactive); in assay [15] it was 0.0353 (inactive).

For the compound `CCCc1nc2c(C)cc(-c3nc4ccccc4n3C)cc2n1Cc1ccc(-c2ccccc2C(=O)O)cc1`, the nuclear beta-catenin stimulation in assay [1] (at 10 µM) was 3.7% (inactive); in [1] (stimulation, at 2 µM) it was 1.8%. For the same compound, the insulin secretion stimulation in [2] is -0.5% (inactive). Besides, the viability decrease in [3] was -22.6% (inactive). Further, the tube area decrease in [4] was 8% (inactive). Moreover, the GLP1 secretion stimulation in assay [5] is 1.1% (inactive). Further, the inhibition of viability in [6] is 42% (inactive). Besides, the viability decrease (inhibition) in assay [7] is 94.1% (active); in assay [8], 36.3% (inactive). The inhibition in assay [9] was 2.16% (inactive). In assay [10], the mean signal is 236 (inactive). Also, the red/green cell ratio (normalised) in assay [11] is 0.63 (inactive). In addition, the normalised cell number came out at 1.26 in assay [11] (setting [16]) and 0.8 in [11] (setting [17]). In addition, the z-score in assay [12] (setting [18]) was -0.258 (inactive) and 0.956 (inactive) and -0.424 (inactive); in assay [12] (setting [19]) it was 0.516 and 0.961 and -0.332. Also, in assay [13], the remaining NAD is 10 nM (inactive). In addition, the luciferase signal in [14] is 96 AU (inactive). Also, the log fold change Tl+ flux with F380Y was -0.0745 (inactive); in the assay with F380Y/beta1, 0.00163 (inactive); with F380Y/beta2Delta, 0.025 (inactive); in the assay with F380Y/beta4 it was -0.000976 (inactive); in assay [15], 0.054 (inactive).
